The campaign covered roughly 16,000 compounds. About 4,000 (25%) were called active. About 26% were inconclusive and are not listed. A selection follows. A number with no mark means an inactive call. Calls follow the shape of the dose curve; as a rule, active = well fitted curve in the direction sought with a large enough effect; inconclusive = small, poorly fitted or top-dose-only effect, or effect the other way; inactive = no such curve, though single readings can be large or run the other way.
target: Cytochrome P450 2C9 (Homo sapiens) (UniProt P11712); assay: Cytochrome panel assay with activity outcomes; conditions: recombinant CYP, pro-luciferin dealkylation, luminescence, p450-cyp2c9; series mostly up to 57.1 µM; activity, negative = inhibition: at the top concentration
% is scaled to controls: 0 for no effect and ±100 for the full control effect.

Sequence of Cytochrome P450 2C9 (Homo sapiens) (P11712 whole entry, looked up): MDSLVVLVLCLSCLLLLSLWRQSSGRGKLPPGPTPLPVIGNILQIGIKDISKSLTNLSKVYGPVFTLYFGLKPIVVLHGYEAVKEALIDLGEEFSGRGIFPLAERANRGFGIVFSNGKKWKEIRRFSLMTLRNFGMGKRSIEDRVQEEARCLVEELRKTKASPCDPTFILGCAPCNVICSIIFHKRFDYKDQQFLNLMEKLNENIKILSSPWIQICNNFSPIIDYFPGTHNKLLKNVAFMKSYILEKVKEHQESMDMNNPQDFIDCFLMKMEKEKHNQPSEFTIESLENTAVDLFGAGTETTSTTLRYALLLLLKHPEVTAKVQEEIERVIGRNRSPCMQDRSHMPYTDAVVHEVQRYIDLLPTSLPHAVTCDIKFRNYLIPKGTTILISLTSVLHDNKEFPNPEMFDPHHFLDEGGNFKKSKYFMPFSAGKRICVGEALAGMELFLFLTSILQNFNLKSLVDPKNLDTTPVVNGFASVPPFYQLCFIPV

SMILES | activity, negative = inhibition | AC50
O=C(Nc1cccc(C(F)(F)F)c1)c1n[nH]c(Cn2cncn2)n1 |  | 4.47 µM (active)
O=C(CCc1ccc(O)cc1)c1c(O)cc(O)cc1O |  | 12.6 µM (active)
O=C(NCCCn1ccnc1)c1ccc(Br)c(S(=O)(=O)N2CCOCC2)c1 |  | 0.708 µM (active)
COC(=O)c1ccccc1Oc1c(F)c(F)nc(N2CCOCC2)c1F |  | 15.8 µM (active)
CSc1nc(Oc2ccc(=O)[nH]n2)nc(N(C)C)n1 | 5.69% | 
CN(C)C(=O)c1ccc(-c2cc(N(C)Cc3ccco3)ncn2)cc1 | 0.869% [at 2.29 µM] | 
Cc1ccc(Nc2ncccc2C(=O)NCc2cccs2)c(C)c1 |  | 15.8 µM (active)
COc1cccc(CN2C(=O)N(C(C)C)C(N(O)C(=O)NC(C)C)C2(C)C)c1OC (centres undefined) |  | 15.8 µM (active)
COc1ccc(C/C(N)=N/OC(=O)Cc2ccccc2)cc1OC | 5.49% | 
CCOC(=O)CC(=O)CSc1nnc2c(n1)[nH]c1ccccc12 |  | 8.91 µM (active)
Nc1nc(Sc2ccc([N+](=O)[O-])c3nonc23)c2[nH]cnc2n1 |  | 3.16 µM (active)
CCCCN(C)CCCNC(=O)c1ccc(N2CCCC2=O)cc1 | -14.3% | 
CN(Cc1ccco1)c1nc(-c2ccccc2C(F)(F)F)nc2ccccc12 | -1.38% [at 2.29 µM] | 
COc1ccc(-c2ccc(=N)n(CCCC(=O)O)n2)cc1 |  | 3.16 µM (active)
COc1ccc(Br)c2c1C[C@H](C(=O)O)CC2 | -27.4% [at 11.4 µM] | 
O=C(CC1(O)CCCCC1)OC1CCCC1 | -26.4% [at 11.4 µM] | 
COc1ccc(Cl)cc1C(=O)Nn1cnc2ccccc2c1=O | 7.58% | 
O=c1c2ccccc2nc(-c2ccc(Br)cc2)n1Cc1ccccc1 |  | 2.51 µM (active)
Cc1cc(C)c(NC(=O)C2CCCN2C)c(C)c1 (centres undefined) | 1.9% | 
NC[C@](O)(CS(=O)(=O)O)c1ccc(Cl)cc1 | 11.2% | 

SMILES | activity, negative = inhibition | AC50
CCC(CC)C(=O)c1c[nH]c(C(=O)NCCCN2CCOCC2)c1 | -7.46% | 
COc1c(O)ccc2c1CN1CCc3cc4c(cc3[C@@H]1C2)OCO4 | 1.47% [at 11.4 µM] | 
CN(C)c1ncc2nc(-c3ccc(F)cc3)c(=O)n(C[C@H]3CCCO3)c2n1 | -3.65% | 
C[C@@]12CCC(=O)C=C1CC[C@H]1[C@@H]2[C@@H](O)C[C@]2(C)[C@@H]1CC[C@@]2(O)C(=O)COC(=O)C1CCCC1 | -1.4% [at 11.4 µM] | 
CC(=O)c1cc(CC=C(C)C)c(O)cc1O |  | 2.51 µM (active)
CC(=O)O[C@]1(C)N=NC2(CCCCC2)O1 | 16.8% [at 11.4 µM] | 
Cc1noc(C)c1C(=O)N1CCC[C@@]2(CCN(C(=O)Nc3cccc(F)c3)C2)C1 | -5.02% | 
Clc1ncccc1-c1nc2ccccc2n1Cc1ccccc1 |  | 15.8 µM (active)
CCOC(=O)C1CCN(Cc2cnc(Oc3ccc(OC)cc3)s2)CC1 |  | 10 µM (active)
COc1ccc(OC)c(NC(=O)CC(Cc2ccccc2OC)C(=O)O)c1 (centres undefined) |  | 2.24 µM (active)
COCCn1c(=O)c(-c2cn(C)c3ccccc23)nc2cnc(Oc3ccc(OC)cc3)nc21 | 0.611% | 
COC(=O)C/C=C\[C@@H](C)[C@@H](/C=N\O[C@@H]1O[C@H](COC(C)=O)[C@H](OC(C)=O)[C@H](OC(C)=O)[C@H]1OC(C)=O)OC | -21% [at 11.4 µM] | 
O=C(O)COc1c(Cl)cc(Cl)c2cccnc12 | 15.5% [at 11.4 µM] | 
CCOc1cc(-c2noc(N)c2C#N)cc(OCC)c1OCC |  | 7.94 µM (active)
CCNc1ncc2nc(-c3ccc(OC)cc3)c(=O)n(CCOC)c2n1 | 9.61% | 
CC1=NN(c2ccccc2)C(=O)[C@@H]1N=Nc1ccc(S(N)(=O)=O)cc1 | 3.33% [at 11.4 µM] | 
CSc1nc(N)c2ncn([C@@H]3O[C@@H](COP(=O)(O)OP(=O)(O)O)[C@@H](O)[C@H]3O)c2n1 | 8.4% | 
O=C1CCCC2=C1C(c1ccc(OS(=O)(=O)c3ccc(Cl)cc3)cc1)C1=C(CCCC1=O)O2 |  | 7.08 µM (active)
CC(C)(C)c1onc(OCP(=O)(O)O)c1C[C@@H](N)C(=O)O | 6.09% | 
COCC(=O)N1CCC2(CCN(Cc3ccccc3OC)CC2)CC1 | 5.33% | 

SMILES | activity, negative = inhibition | AC50
COc1ccc(O[C@H]2C=C[C@@H](c3ccccc3)O[C@@H]2CON=C(C)C)cc1 | 11.9% [at 11.4 µM] | 
NNC(=O)[C@@H](O)[C@H](O)[C@H](O)CO | -4.21% [at 11.4 µM] | 
CCCCc1c(O)nc(SCCN(C)C)n(-c2ccccc2)c1=O | -4.69% | 
CN1CCN(c2ncc3nc(-c4ccc(Cl)cc4)c(=O)n(CCC#N)c3n2)CC1 | -0.813% | 
CN(C)c1ccc(-c2cc(NCc3cccnc3)ncn2)cc1 | -1.19% [at 2.29 µM] | 
c1ccc(CN2CC[C@@H](CNc3ncnc4ccccc34)C2)cc1 | 22.2% [at 11.4 µM] | 
c1ccc(C(c2ccccc2)N2CCCC3(CCNCC3)C2)cc1 | -17.7% | 
CCOc1ccc(OCc2ccc(C(=O)NCc3cccnc3)o2)cc1 |  | 12.6 µM (active)
COCC(=O)N1CCC2(CC1)CN(C(c1ccccc1)c1ccccc1)C2 | 6.75% | 
Cc1ccc(CNC(=O)COC(=O)c2cnccn2)cc1 | 4.39% | 
O=S(=O)(Nc1ccc(Cc2ccncc2)cc1)c1ccc(Br)cc1 |  | 0.0141 µM (active)
C=CC[C@@H]1C=C[C@H](O/N=C(\C)CCN2CCc3nc(CC)c(CC)cc3C2)[C@H](CO)O1 | -6.8% [at 11.4 µM] | 
COCCNc1cc(-c2c(C)noc2C)ncn1 | 6.99% [at 2.29 µM] | 
COc1ccccc1CNC(=O)c1cc2c(C)nn(Cc3ccc(F)cc3)c2s1 |  | 2.24 µM (active)
CC(C)N(C(=O)CSc1nc2ccccc2n1-c1ccccc1)C(C)C |  | 15.8 µM (active)
CN1C(=O)/C(=N\OC(=O)c2cccc3ccccc23)c2ccccc21 |  | 2.82 µM (active)
c1cc(CNCCN2CCNCC2)ccn1 | -4.43% [at 11.4 µM] | 
Cc1ccc(SCC(=O)NNC(=O)C2CCCCC2)cc1 | 7.23% | 
CN(C)CCCN1c2ccccc2C(C)(C)c2ccccc21 | -4.58% [at 11.4 µM] | 

From PubChem BioAssay AID1851 (National Center for Advancing Translational Sciences (NCATS), 2009)
